# GLA inh pH 4.5 – alpha-galactosidase A (human) inhibition, pH 4.5; P06280; purified enzyme, 4-MU-alpha-Gal fluorescence, pH 4.5; activity change, negative = inhibition, % at 105 µM; 230,000 tested, under 10 active; AID 1467;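 also: 0% = full activity with enzyme and -100% = basal without enzyme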
# Target sequence (P06280 whole entry, looked up): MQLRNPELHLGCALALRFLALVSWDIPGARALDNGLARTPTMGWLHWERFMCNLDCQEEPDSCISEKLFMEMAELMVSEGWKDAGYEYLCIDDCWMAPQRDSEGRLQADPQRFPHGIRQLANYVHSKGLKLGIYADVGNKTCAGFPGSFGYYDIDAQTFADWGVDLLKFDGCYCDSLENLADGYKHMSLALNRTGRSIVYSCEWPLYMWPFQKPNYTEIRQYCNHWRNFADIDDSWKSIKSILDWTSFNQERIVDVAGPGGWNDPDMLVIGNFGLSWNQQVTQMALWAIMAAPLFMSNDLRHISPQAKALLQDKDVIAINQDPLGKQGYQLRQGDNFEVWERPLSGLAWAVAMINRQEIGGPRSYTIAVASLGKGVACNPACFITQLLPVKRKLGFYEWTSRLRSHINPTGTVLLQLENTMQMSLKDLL
# GAA glycogen mod – GAA glycogen-cleavage inhibition or activation; recombinant GAA, glycogen substrate, Amplex Red glucose oxidase fluorescence; Potency, µM (top dose mostly 76.4 µM), for inactives: at the highest dose activity change, negative = inhibition, usual class: inhibitors; hit rate 0.38% among 300,000; P10253;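 also: potency is read from the fitted curve at half-maximal effect; 0% = full enzyme reaction and -100% = no-enzyme basal signal; the screen sought inhibitors and activators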
#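 Recombinant human enzyme (4 nM); glycogen substrate; 37 C, 40 min, pH 5.0. Readout: coupled glucose oxidase/Amplex Red fluorescence.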
# aGlu spleen mod – inhibitors or activators of human alpha-glucosidase in spleen homogenate | human spleen homogenate, 4-MU-alpha-glucoside fluorescence | Potency, µM (titrated, usually from 79.9 µM), for inactives: at the highest dose activity change, negative = inhibition, most hits filed as inhibitors | hit rate 0.006% among 240,000;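 also: potency is read from the fitted curve at half-maximal effect; 0% = enzyme with vehicle and -100% = no enzyme basal signal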
#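 Enzyme source: human spleen homogenate, 1 ug/well. Buffer 50 mM citric acid/K phosphate pH 5.0, 0.01% Tween-20. 4-MU-alpha-glucoside 1 mM; 37 C x 40 min; NaOH/glycine stop; fluorescence.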
# GLA spleen mod – alpha-galactosidase A (human) modulation; P06280; human spleen homogenate, 4MU-alpha-Gal fluorescence, 40 min; Potency, µM (series often up to 80 µM), without a hit: at the highest dose activity change, negative = inhibition, actives largely listed as inhibitors; hit rate 0.008% among 240,000; AID 2107;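 also: potency is read from the fitted curve at half-maximal effect; 0% = enzyme with vehicle and -100% = no enzyme basal signal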
#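 Fluorogenic readout (Ex 365/Em 440 nm) of 4-methylumbelliferone released from 1 mM 4-MU-alpha-galactoside by spleen homogenate, 40 min at 37C, pH 5.0. Data normalized to no-enzyme and enzyme controls; Hill-equation AC50 from compound titrations.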
# N370S GC – inhibitors or activators of N370S glucocerebrosidase for Gaucher disease. P04062. N370S GC spleen homogenate, 4MU-glucoside fluorescence. Potency, µM (highest dose often 59.4 µM), for inactives: at the top dose activity change, negative = inhibition, actives largely listed as inhibitors. hit rate 0.092% among 330,000;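 also: potency is read from the fitted curve at half-maximal effect; 0% = full enzyme activity and -100% = no enzyme basal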
# GAA inhib – inhibitors of human lysosomal alpha-glucosidase. P10253. purified human GAA, 4-MU-alpha-glucoside fluorescence. Potency, µM (titrated, usually from 76.9 µM), inactives show at the highest dose activity change, negative = inhibition, hits mostly inhibitors. hit rate 0.005% among 200,000. AID 1466;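 also: potency is read from the fitted curve at half-maximal effect; plate controls were uninhibited enzyme wells for no effect and no-enzyme background for full effect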
#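 Read-out is 4-methylumbelliferone fluorescence (Ex 365/Em 440 nm) after NaOH/glycine stop at pH 10. Enzyme 4 nM, substrate 400 uM, pH 5.0 citrate buffer, 20 min room temperature; AC50 from Hill-equation concentration-response.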
# An asterisk follows results filed as active; u = inconclusive; x = no result shown; ! = not confirmed by another sample; [ ] = remark or other dose. Hits are enriched below; roughly 0.41% of the tested compounds scored in any of these assays. Calls follow the shape of the dose curve; as a rule, active = well fitted curve in the direction sought with a large enough effect; inconclusive = small, poorly fitted or top-dose-only effect, or another doubt; inactive = no such curve, though single readings can be large; an effect the other way counts as inactive or inconclusive.
SMILES,GLA inh pH 4.5,GAA glycogen mod,aGlu spleen mod,GLA spleen mod,N370S GC,GAA inhib
Cc1ccc(OCCn2c(C)c(/C=N/n3cnnc3)c3ccccc32)cc1,2,-8%,-6%,-1%,-7%,-5%
CN(C)S(=O)(=O)c1cc(NC(=O)CN2CCN(c3ccc(O)cc3)CC2)ccc1Cl,5,7.1µM*,x,-9%,-7%,-18%
CCN(CC)S(=O)(=O)c1ccc(N2CCOCC2)c(NC(=O)c2cc(-c3ccccn3)nc3ccccc23)c1,-3,16%,-5%,-6%,-16%,u
Cc1cc(N)c(NC2=CC(=O)CC(C)(C)C2)cc1C,-1,u,-8%,u,7%,u
Cc1cc(NC(=O)CN2CCN(c3ccc(O)cc3)CC2)no1,5,8.9µM*,-10%,1%,6%,0%
O=C(O)/C=C/c1ccc(O)c(O)c1,1,7.9µM*,u,u,-20%,-9%[15.4 µM]
O=C(/C=C/c1ccc(O)cc1)c1ccc(O)cc1O,-5,3%,2%,5%,1.8µM*!,-10%
N#C/C(=C\c1ccc(O)c(O)c1)C(=O)N1CCCC1,-13,2.8µM*,-21%,-19%,-27%,-3%
CC1=C(C(N)=O)S(=O)(=O)c2ccccc21,-2,-4%,0%,-7%,11%,x
COc1cc(/C=N\NC(=O)c2c(C)nc3cc(C)ccn23)ccc1O,0,11µM*,u,-22%,u,-4%
CC(C)C(=O)Nc1cccc(NC(=S)NC(=O)c2ccc3c(c2)OCO3)c1,x,0%[76.3 µM],x,x,u,x
CCCc1ccc2oc(C(=O)NCCN3CCCC(O)C3)c(C)c2c1 (stereo unspecified),x,x,x,x,16µM*,x
Cc1ccccc1-c1nccc(NCc2cccs2)n1,x,x,4%,-5%,4.5µM*,x
CCC(=O)N1CCc2cc(S(=O)(=O)CCC(=O)N3CCc4ccccc4C3)ccc21,-4,-1%,-6%,0%,3%,1%
Cn1c(=O)c2[nH]c(Nc3ccccc3)nc2n(C)c1=O,2,7.1µM*,2%,-4%,0%,-5%
COc1cc(SC)ccc1C(=O)N1CCN(c2ccc(O)cc2)CC1,2,4µM*,2%,5%,-20%,3%
Cc1ccc(NCc2n[nH]c(=S)n2-c2cccc(Cl)c2)cc1,16,u,-3%,-7%,22%,1%
O=C(O)c1ccccc1C(=O)NNc1ccc(F)cc1,8,28µM*,2%,11%,2%,-9%
O=C(N/N=C/c1ccccc1O)C(=O)Nc1ccccn1,2,11%,1%,-5%,4%,-2%
COc1ccccc1N1C(=O)CSC1=S,x,x,x,x,-5%,x
Cc1oc2c(O)c(O)ccc2c(=O)c1-c1ccccc1,4,8.8µM*,8%,12%,-12%,6%[15.4 µM]
COc1cc(/C=C2/NC(=O)N(Cc3ccccc3F)C2=O)ccc1Oc1ccc([N+](=O)[O-])cn1,-13,-2%,-2%,-2%,0%,0%
O=C(Cc1ccsc1)N1CCN(S(=O)(=O)c2cccc(F)c2)CC1,x,x,x,x,-30%,x
Cc1cccc(CNc2ncc(-c3cccc([N+](=O)[O-])c3)n2C)c1,3,u,3%,-2%,-4%,-1%
c1ccc(-c2nc3ccccn3c2NC2CCCC2)nc1,-1,11µM*,0%,9%,-18%,-1%
SMILES,GLA inh pH 4.5,GAA glycogen mod,aGlu spleen mod,GLA spleen mod,N370S GC,GAA inhib
c1ccc(N2CCN(c3ncccn3)CC2)cc1,-1,8%,-5%,-5%,21%,14%
COc1ccc(Br)cc1CNc1ccc(N2CCOCC2)cc1,x,22µM*,x,x,-7%,x
O=C(O)COCC(=O)N1CCN(C2c3ccccc3-c3ccccc32)CC1,-3,-9%,-3%,5%,-15%,x
CCOC(=O)C(Cc1ccccc1)NC(=O)CNC(C)=O (stereo unspecified),4,-4%,-2%,-4%,-10%,-1%
Cc1ccc(C)c(S(=O)(=O)Nc2ccc(O)cc2)c1,-2,12µM*,-4%,-3%,-4%,-1%
Cc1cccc(NNC(=O)C(=O)NNc2cccc(C)c2)c1,0,u,9%,4%,16%,x
O=C(CNc1cccc(F)c1)Nc1cccc(S(=O)(=O)N2CCCCC2)c1,x,x,x,x,-7%,x
Oc1ccc(/C=N/Nc2cc(N3CCCC3)nc(N3CCCC3)n2)cc1,-2,25µM*,-10%,-3%,-17%,-11%
O=C1CC(c2ccc(F)cc2)c2c(c3ccccc3[nH]c2=O)O1 (stereo unspecified),x,13%[76.3 µM],x,x,x,x
CC(=O)C1=C(C)N(Cc2ccccc2)C(=O)N[C@@H]1c1cccc(C(F)(F)F)c1,4,-3%,1%,-1%,u,-3%[15.4 µM]
CCOC(=O)c1ccc(N=C2S/C(=C\c3cc(C)n(-c4cccnc4)c3C)C(=O)N2C)cc1,-5,1%,-3%,-9%,x,u
Cc1ccc(C(C)C)c(OCC(=O)Nc2ccc3c(c2)nc(CCNC(=O)c2ccco2)n3C)c1,x,-5%[76.3 µM],x,x,x,x
COc1cc(C2CC(=O)Oc3c2c(=O)[nH]c2ccccc32)cc(OC)c1OC (stereo unspecified),x,50µM*,x,x,x,x
COc1ccc(NCc2ccc([N+](=O)[O-])s2)c(OC)c1,0,9.9µM*,3%,-4%,-12%,-5%
Cc1c(N=Cc2ccncc2)c(=O)n(-c2ccccc2)n1C,5,12µM*,0%,1%,-15%,7%
COc1cc(/C=N/Nc2ccc(C(=O)O)cc2)cc(OC)c1OC,-16,u,2%,-16%,3%,x
COc1cc(OC)c(C2Nc3cccc4cccc(c34)N2)c(OC)c1,x,u,x,x,-8%,x
O=S1(=O)CC(O)C(NCc2ccco2)C1 (stereo unspecified),0,8%,11%,3%,5%,1%
C/C(=C\C(=O)c1cccnc1)Nc1ccc(O)cc1,-15,14µM*,-12%,-6%,-26%,-11%
COc1ccc(NC(=O)O/N=C/c2ccc(N(C)C)cc2)cc1,x,-9%,x,x,-3%,x
Cc1ccc(-c2nc3ncccn3c2NC2CCCCC2)o1,-2,28µM*,-8%,-1%,-26%,-2%
